Consider 39 sequences from the OligoGym collection.
Further: reference of the scale not given here.

The first experiment concerns the target TXNDC17. As to the kind of experiment: pooled miR-30 sensor sort-seq; sequence = guide strand. To be noted: shRNA.
TTAAGTAGTGTAGGCACTGCTG: the sensor-assay potency score (higher = more potent) is -0.868.

Turning to TTTCTGAAGTCATTATTTGGAT, the sensor-assay potency score (higher = more potent) was -0.595.

With TTTTCTGAAGTCATTATTTGGA, the sensor-assay potency score (higher = more potent) was -0.354.

With TTCTGAAGTCATTATTTGGATC, the sensor-assay potency score (higher = more potent) is -0.868.

Regarding TAAGTAGTGTAGGCACTGCTGT, the sensor-assay potency score (higher = more potent) was -0.733.

As for ATTGATACTAGAACAAATCAGG, the sensor-assay potency score (higher = more potent) is -0.62.

Regarding AGTAGATGAACACACATCCTTC, the sensor-assay potency score (higher = more potent) was -1.77.

Turning to TAGATGAACACACATCCTTCAC, the sensor-assay potency score (higher = more potent) was -0.655.

The sequence TTACTTTCAAGTTTTTTCTGAA displayed a sensor-assay potency score (higher = more potent) of 0.123.

For TTTTTCTGAAGTCATTATTTGG, the sensor-assay potency score (higher = more potent) is -1.37.

As for AAGACACTCAGATTCTACCAGT, the sensor-assay potency score (higher = more potent) was -0.12.

The target in another experiment is TXNDC2. Described as above. As to conditions: shRNA.
Take TCTTCTAGGGACTTGGGGCTGT: the sensor-assay potency score (higher = more potent) was -0.62.

Consider TTCCAAGAACTCTAGGGCCAGG, for which the sensor-assay potency score (higher = more potent) was -1.16.

Regarding TTCTTCTTCAGGCTTTAGGATG, the sensor-assay potency score (higher = more potent) is -1.62.

Turning to TTTTATAAAACTGAAAGGTTGG, the sensor-assay potency score (higher = more potent) is -0.0568.

With AAGAATGGTCTGATGGTCCTGC, the sensor-assay potency score (higher = more potent) stood at 0.56.

In the case of TTGGGGATGTCAATCTCCTTGG, the sensor-assay potency score (higher = more potent) was -0.981.

Regarding TTTCCAAGAACTCTAGGGCCAG, the sensor-assay potency score (higher = more potent) is -0.912.

In the case of TTTTTCTGAGGACTTGGGGAGG, the sensor-assay potency score (higher = more potent) is -1.18.

For the sequence TAGGATGTCACCCTCCTTGGAT, the sensor-assay potency score (higher = more potent) is -0.739.

Turning to TTCTTCTGAGGACTTGGGGAGG, the sensor-assay potency score (higher = more potent) was -1.18.

As for TCTTCTGAGGACTTGGGGCTGT, the sensor-assay potency score (higher = more potent) is -0.284.

TTTTTTATAAAACTGAAAGGTT: the sensor-assay potency score (higher = more potent) is -0.527.

A further experiment addresses UBA1. The experiment is described as above. To be noted: shRNA.
With TTCTTGAGCAGCTCACAGCCAA, the sensor-assay potency score (higher = more potent) was -0.992.

As for TTCTCTTGCAGGTCTGAGCCAA, the sensor-assay potency score (higher = more potent) is -0.695.

For TTTAACTTCGTGACATCCCAGG, the sensor-assay potency score (higher = more potent) was -0.746.

TTGGTGAGCACCACCACCTGGA displayed a sensor-assay potency score (higher = more potent) of 0.0519.

As to TTCTTAGGTACTTTGACCTGAC, the sensor-assay potency score (higher = more potent) came to 0.097.

On to TTGACATCAAAGGTGAGCGGGT, for which the sensor-assay potency score (higher = more potent) is -0.267.

On to TTCCGGTAGTAGACACAGCGGC, for which the sensor-assay potency score (higher = more potent) is -0.978.

With TACTTTGACCTGACTGACGATG, the sensor-assay potency score (higher = more potent) is -0.507.

TATAGTACTGGTGACGTGGTGC registered a sensor-assay potency score (higher = more potent) of 0.491.

TTAGGTACTTTGACCTGACTGA: the sensor-assay potency score (higher = more potent) was -0.00997.

With TATGTCTGCTTCACTGCCGTTC, the sensor-assay potency score (higher = more potent) is -0.544.

In turn, ATTCTTGTAGGAGTCAAGCTGT registered a sensor-assay potency score (higher = more potent) of 0.0651.

Another experiment addresses UBA3. The description is as above. As to conditions: shRNA.
For the sequence TTGGATCTAAGACACCATCTTC, the sensor-assay potency score (higher = more potent) is 0.0215.

Consider TAGAACTTTACATGTATCTAAC, for which the sensor-assay potency score (higher = more potent) was -0.95.

Regarding TTGTCGATAGAAAGTGTCGTTA, the sensor-assay potency score (higher = more potent) is -0.471.

As to TATATTGTGATGCTCTCTCTAG, the sensor-assay potency score (higher = more potent) is -0.466.
